This is a sample that favours compounds with a hit; in the whole collection about 3.6% have one here.
SARS 3CLpro inh = SARS-CoV 3CLpro protease inhibitors, primary screen, biochemical, quenched FRET. Replicase polyprotein 1ab (Severe acute respiratory syndrome coronavirus), P0C6X7. recombinant SARS-CoV 3CLpro, quenched FRET peptide cleavage. inhibition, % at 6 µM. 290,000 compounds, 0.14% hits; in the data active = inhibition above about 12%
BoNT A protease = BoNT/A light chain protease inhibitors, primary screen, biochemical, flow cytometry, MLPCN library; inhibition, % at 10 µM; 360,000 compounds, 0.17% hits; Botulinum neurotoxin type A light chain protease (Clostridium botulinum A str. ATCC 3502); multiplex microsphere protease substrate cleavage; in the data active = inhibition above about 30%
Anthrax LF inh2 = Bacillus anthracis LF protease inhibitors, primary screen, biochemical, multiplex microsphere, MLPCN library; Lethal factor (Bacillus anthracis), P15917; 360,000 compounds, 0.12% hits; inhibition, % at 10 µM; multiplex microsphere protease cleavage assay; in the data active = inhibition above about 30%
Bead autofluor = flagged as autofluorescent in microsphere protease counterscreen | compound autofluorescence counterscreen, microsphere flow cytometry; stronger effect = higher value | fluorescence intensity (no concentration beside the values) | AID 624483 | 360,000 compounds, 3.1% hits; in the data active = fluorescence intensity above about 16000
BJeLR lethal = MLPCN primary cell-based screen for lethality selective to Ras in HRASV12 cells; BJeLR (HRASV12) viability, CellTiter-Glo ATP luminescence, 48 h; inhibition, % (test concentration not listed); 300,000 compounds, 0.17% hits; AID 1554, 2009; in the data active = inhibition above about 50%
BoNT-F LC inh = BoNT/F light chain protease inhibitors, primary screen, biochemical, flow cytometry, MLPCN library; Botulinum neurotoxin type F light chain protease (Clostridium botulinum); Multiplex microsphere protease cleavage assay; inhibition, % at 10 µM; 360,000 compounds, 0.22% hits; AID 588497, 2011; in the data active = inhibition above about 35%, passing the limit was not always enough
BoNT-A LC CP2 = BoNT/A light chain protease inhibitors, confirmation, biochemical, flow cytometry, cherry pick 2. shares compounds with BoNT A protease. multiplex microsphere protease cleavage assay. inhibition, % at 10 µM. 150 compounds, 10% hits; in the data active = inhibition above about 24%
Anthrax LF CP2 = Bacillus anthracis LF protease inhibitors, confirmation, biochemical, multiplex microsphere; shares compounds with BoNT A protease; multiplex microsphere protease cleavage assay; inhibition, % at 10 µM; 150 compounds, 7% hits; AID 602327, 2012
BoNTF LC inh 2 = BoNT/F light chain protease inhibitors, confirmation, biochemical, flow cytometry, cherry pick 2. shares compounds with BoNT A protease. multiplex microsphere protease cleavage assay. inhibition, % at 10 µM. 150 compounds, 7% hits. AID 602336, 2012
Each line names hits and unclear results; the compound was inactive in the other large screens (follow-up assays come after a bar, where shown). Cut-off read from the data, not from the text of the source, unless noted: active = inhibition above about 25%; inactive = the rest.

CC(=N\NC(=O)c1ccc([N+](=O)[O-])cc1)/C(=N/O)C(=O)Nc1ccccc1	none
COc1cccc(C(=O)OCC(=O)c2c[nH]c3ccccc23)c1OC	none (no result: SARS 3CLpro inh, BJeLR lethal) | BoNT-A LC CP2 inactive | Anthrax LF CP2 inactive | BoNTF LC inh 2 inactive
CC(=NNc1nc2ccccc2o1)c1cc2ccccc2cn1	BoNT A protease 50.8, Anthrax LF inh2 58.9, BoNT-F LC inh 74.3 (no result: SARS 3CLpro inh, BJeLR lethal) | BoNT-A LC CP2 inactive | Anthrax LF CP2 26.0 | BoNTF LC inh 2 53.9
O=C(OCC(=O)c1c[nH]c2ccccc12)c1ccc(OC(F)F)cc1	none (no result: SARS 3CLpro inh, BJeLR lethal) | BoNT-A LC CP2 inactive | Anthrax LF CP2 inactive | BoNTF LC inh 2 inactive
CN=c1nc(-c2ccccc2)n(-c2ccccc2)s1	BoNT-F LC inh 48.2 (no result: SARS 3CLpro inh, BJeLR lethal) | BoNT-A LC CP2 inactive | Anthrax LF CP2 inactive | BoNTF LC inh 2 inactive
CC(C)CC(NC(=O)C1CCC(C)CC1)C(=O)NCCN1CCOCC1 (stereo not given)	none
CCCOc1ccc(-c2nc[nH]c2[N+](=O)[O-])cc1	none
COc1ccc(C(=O)OCC(=O)c2c[nH]c3ccccc23)c(OC)c1	none (no result: SARS 3CLpro inh, BJeLR lethal) | BoNT-A LC CP2 inactive | Anthrax LF CP2 inactive | BoNTF LC inh 2 inactive
Cc1cc2cc(CNC(=O)c3ccc(C)c([N+](=O)[O-])c3)ccc2[nH]1	BoNT A protease 64.8 | BoNT-A LC CP2 inactive | Anthrax LF CP2 inactive | BoNTF LC inh 2 inactive
O=C(OCC(=O)c1c[nH]c2ccccc12)c1cccc([N+](=O)[O-])c1	BoNT A protease 33.4, Anthrax LF inh2 39.2 (no result: SARS 3CLpro inh, BJeLR lethal) | BoNT-A LC CP2 inactive | Anthrax LF CP2 inactive | BoNTF LC inh 2 inactive
N#CCCN(C(=O)COC(=O)C1CCN(S(=O)(=O)c2ccc3c(c2)OCCO3)CC1)c1ccccc1	none (no result: SARS 3CLpro inh)
CCc1cccc2c(C(=O)COC(=O)c3ccccc3)c[nH]c12	none | BoNT-A LC CP2 inactive | Anthrax LF CP2 inactive | BoNTF LC inh 2 24.9
CCc1cccc2c(C(=O)COC(=O)c3ccc(O)cc3)c[nH]c12	none | BoNT-A LC CP2 inactive | Anthrax LF CP2 inactive | BoNTF LC inh 2 36.8
c1ccc2c(C3OCC4(CCCCC4)CO3)cccc2c1	none (no result: SARS 3CLpro inh, BJeLR lethal)
Cc1ccc(CN2CCCN(Cc3c(C)cc(C)cc3C)S2(=O)=O)cc1	none
CC1CCN(c2ccc3c(c2)S(=O)(=O)c2cccc(C(=O)NC[C@@H]4CCCO4)c2C3=O)CC1	none (no result: SARS 3CLpro inh, BJeLR lethal) | BoNT-A LC CP2 inactive | Anthrax LF CP2 inactive | BoNTF LC inh 2 inactive
O=C(COC(=O)c1cncc(Br)c1)NC12CC3CC(CC(C3)C1)C2	BoNT A protease 72.1, Anthrax LF inh2 57.5 (no result: SARS 3CLpro inh, BJeLR lethal) | BoNT-A LC CP2 29.1 | Anthrax LF CP2 29.5 | BoNTF LC inh 2 inactive
Cc1ccc(NC(=O)CCCCCCCCCCC2COCCO2)c(C)c1 (stereo not given)	none
O=C(c1ccccc1)N1CCN(C(=O)c2ccccc2)CC1	none
CCn1c(CNC(=O)c2ccccc2Br)nnc1SCC(=O)Nc1nncs1	none
COc1ccc(-c2sc3cc4c(cc3c2C#Cc2ccc(N)cc2)OCO4)cc1	none (no result: SARS 3CLpro inh, BJeLR lethal)
CC1=Nn2c(nnc2-c2cc(-c3ccccc3)n[nH]2)SC1	none
CCN(CC)S(=O)(=O)c1cccc(NC(=O)COC(=O)c2cncc(Br)c2)c1	Anthrax LF inh2 39.2 (no result: SARS 3CLpro inh, BJeLR lethal) | BoNT-A LC CP2 inactive | Anthrax LF CP2 inactive | BoNTF LC inh 2 inactive
Cc1c(C(=O)NCCc2ccccc2)oc2ccccc12	none
Cc1cc2cc(CNS(=O)(=O)c3ccccc3)ccc2n1C	BoNT A protease 83.3 | BoNT-A LC CP2 inactive | Anthrax LF CP2 inactive | BoNTF LC inh 2 inactive
CC(=O)OCCOc1nc(NC(C)C)nc(NC(C)C)n1	none
COc1ccc(Cl)cc1S(=O)(=O)Nc1ccc(Cl)cn1	none
O=C(O)c1cccnc1SCc1cccc(Cl)c1	none
Cc1ccc(NC(=O)C(c2ccccc2)c2ccccc2)nc1	none
COc1ccc(S(=O)(=O)NCc2ccc3c(c2)cc(C)n3C)cc1	BoNT A protease 79.4 | BoNT-A LC CP2 24.2 | Anthrax LF CP2 inactive | BoNTF LC inh 2 inactive

High-throughput results deposited in PubChem BioAssay by several laboratories.
